In PubChem BioAssay (Tox21):
Results filed as inconclusive are left out. Active and inactive are the calls of the source. Unless noted, calls follow the shape of the full dose curve.

What was measured:
[1] = Nuclear factor erythroid 2-related factor 2/antioxidant responsive element (Nrf2/ARE) small molecule agonists: qHTS cell viability counter screen in human keratinocytes (AID 1919968; active = well fitted curve in the direction sought with a large enough effect in the repeat runs; an effect the other way counts as inactive or inconclusive; also: nearly all actives have a fitted effect of over 55% in size)
In short: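 KeratinoSens HaCaT cells, 1,500/well, preincubated 5 h, then exposed to compounds in DMSO for 23 h at 37 C/5% CO2. Viability read as CellTiter-Fluor fluorescence after 1 h, in the same wells as the ARE-luciferase read.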

[2] = Nuclear factor erythroid 2-related factor 2/antioxidant responsive element (Nrf2/ARE) small molecule agonists: luciferase reporter gene qHTS assay in human keratinocytes (AID 1919969); also: nearly all actives have a fitted effect of over 35% in size
[3] = target: Gonadotropin-releasing hormone receptor (Homo sapiens) (UniProt P30968); test: Human gonadotropin-releasing hormone receptor (GnRHR) small molecule agonists, calcium flux assay in GnRHR-HEK293 cells (AID 1920063); also: nearly all actives have a fitted effect of over 35% in size
In short: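 HEK293 cells stably expressing human GnRHR were dye-loaded for 1 h at 37 C. Compound was added in agonist mode and fluorescence (Ex/Em 480/540) recorded kinetically for 3 min. Fifteen concentrations, triplicates.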

[4] = target: KiSS-1 receptor (Homo sapiens) (UniProt Q969F8); test: Human kisspeptin (KISS1R) small molecule agonists, calcium flux assay in KISS1R-HEK293 cells (AID 1920064; active = well fitted curve in the direction sought with a large enough effect in the repeat runs; an effect the other way counts as inactive or inconclusive)
In short: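 HEK293 cells stably expressing human KISS1R were loaded with calcium dye for 1 h at 37 C, then given compound; fluorescence (Ex/Em 480/540) was read kinetically for 3 min. Fifteen concentrations, triplicate.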

[5] = G protein-coupled receptor (GPCR) small molecule agonists, calcium flux assay: HEK293 wild type cell line counter screen (AID 1920065)
In short: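 Wild-type HEK293 cells plated 18 h, loaded with calcium dye 1 h at 37 C, then compounds added in agonist mode (ATP as positive control). Kinetic fluorescence Ex/Em 480/540 recorded 3 min at 1 sec intervals; 15 concentrations, triplicate.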

[6] = p53 small molecule agonists, cell-based qHTS assay with human liver microsomes (AID 1963577);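 also: p53 response element beta-lactamase reporter cells with liver microsomes plus NADPH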
In short: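 HLM-supplemented p53RE-bla reporter assay: 16 h compound exposure at 37 C, microsomes and NADPH each 0.5 mg/mL final, read by fluorescence intensity.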

[7] = p53 small molecule agonists, cell-based qHTS assay with rat liver microsomes (AID 1963578)
In short: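 Quantitative HTS of the Tox21 10K library: p53RE-bla cells, rat liver microsomes plus NADPH at 0.5 mg/mL final each, 16 h at 37 C, beta-lactamase fluorescence detection.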

[8] = p53 small molecule agonists, cell-based qHTS assay with human liver microsomes: qHTS cell viability counter screen (AID 1963579); also: nearly all actives have a fitted effect of over 45% in size
In short: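 Viability of p53RE-bla cells is measured as CellTiter-Glo luminescence following a 16 h, 37 C incubation with compound, liver microsomes from human donors and NADPH.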

[9] = p53 small molecule agonists, cell-based qHTS assay with rat liver microsomes: qHTS cell viability counter screen (AID 1963580); also: nearly all actives have a fitted effect of over 45% in size
In short: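 HCT-116 p53RE-bla, 4,000 cells/well, 5 h pre-incubation; cpd + rat liver microsomes 0.5 mg/mL + NADPH 0.5 mg/mL (final); 16 h, 37 C; CellTiter-Glo, 30 min RT; luminescence.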

[10] = p53 small molecule agonists, cell-based qHTS assay: qHTS cell viability counter screen (AID 1963581); also: nearly all actives have a fitted effect of over 45% in size
In short: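 p53RE-bla HCT-116 cells, compounds added 5 h after plating and incubated 16 h at 37 C. Cytotoxicity measured in the same wells as intracellular ATP by CellTiter-Glo luminescence after 30 min at room temperature.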

[11] = target: 5-hydroxytryptamine receptor 2A (Homo sapiens) (UniProt P28223); test: 5-hydroxytryptamine receptor 2A (HTR2A) small molecule agonists, cell-based qHTS assay (AID 1963587); also: nearly all actives have a fitted effect of over 30% in size
In short: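 Kinetic calcium-flux fluorescence (2 min, 1 sec intervals) after compound addition in agonist mode. HTR2A-CHO cells were cultured 18 h, then dye-loaded 1 h at 37 C.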

[12] = target: Muscarinic acetylcholine receptor M1 (Homo sapiens) (UniProt P11229); test: Cholinergic receptor muscarinic 1 (CHRM1) small molecule agonists, cell-based qHTS assay (AID 1963589); also: nearly all actives have a fitted effect of over 35% in size
In short: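 CHO cells stably expressing human CHRM1 were loaded with calcium dye for 1 h at 37 C, then compound was added in agonist mode. Intracellular calcium fluorescence was followed kinetically at 1 s intervals. Fifteen concentrations were tested in three independent runs.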

[13] = target: Beta-2 adrenergic receptor (Homo sapiens) (UniProt P07550); test: Adrenergic beta2 receptor (ADRB2) small molecule antagonists, cell-based qHTS assay (AID 1963592); also: series mostly up to about 92 µM; nearly all actives have a fitted effect of over 50% in size
In short: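 Cells (CHO, stable ADRB2 overexpression) incubated 18-20hr at 37C; compounds added from DMSO; agonist mix (1nM isoproterenol, 100uM IBMX, 25uM Ro-20-1724) added; 0.5hr RT; d2-cAMP and anti-cAMP-cryptate added; 1hr RT; 665/615 nm read.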

[14] = target: D(2) dopamine receptor (Homo sapiens) (UniProt P14416); test: Dopamine D2 receptor (DRD2) small molecule agonists, cell-based qHTS assay (AID 1963594); also: nearly all actives have a fitted effect of over 35% in size
In short: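 cAMP accumulation in DRD2-HEK293 cells measured by HTRF after 1 h detection; compounds added 10 min before NKH477 (200nM […]) forskolin-analogue stimulation, 30 min at room temperature, with Ro20-1724 present at 0.1 mM final.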

[15] = cAMP Responsive Elements (CRE) small molecule antagonists, cell-based qHTS assay (AID 1963591; active = well fitted inhibition curve with a large enough effect in the signal ratio in the repeat runs, not every such curve was filed as active; the % refers to the signal ratio)
In short: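 CRE-bla HEK293T cells plated 18 h, then given compound plus NKH477 at 0.25 uM final for 3 h at 37C. Beta-lactamase reporter read with LiveBLAzer B/G FRET substrate after 2 h at room temperature.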

[16] = target: Beta-2 adrenergic receptor (Homo sapiens) (UniProt P07550); test: Adrenergic beta2 receptor (ADRB2) small molecule agonists, cell-based qHTS assay (AID 1963593);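 also: CHO cells stably overexpressing human ADRB2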
In short: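 CHO cells stably over-expressing ADRB2 were plated overnight at 37C, then dosed with compounds plus a stimulation mix containing 100uM IBMX and 25uM Ro-20-1724 for 0.5hr at room temperature. cAMP was measured by HTRF competition, 1hr.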

[17] = target: D(2) dopamine receptor (Homo sapiens) (UniProt P14416); test: Dopamine D2 receptor (DRD2) small molecule antagonists, cell-based qHTS assay (AID 1963595; active = well fitted inhibition curve with a large enough effect in the signal ratio in the repeat runs, with a control signal flat; the % refers to the signal ratio; also: potency is read from the fitted curve at half-maximal effect)
In short: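 Readout: HTRF cAMP, cAMP-d2 competing with cellular cAMP for anti-cAMP cryptate, read after 1 h. Cells: DRD2-HEK293. Conditions: 0.1 mM Ro20-1724, 12 nM quinpirole, 200 nM NKH477, 30 min RT.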

[18] = target: 5-hydroxytryptamine receptor 2A (Homo sapiens) (UniProt P28223); test: 5-hydroxytryptamine receptor 2A (HTR2A) small molecule antagonists, cell-based qHTS assay (AID 1963586); also: nearly all actives have a fitted effect of over 45% in size
In short: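 Antagonist-mode intracellular calcium assay: DOI (4 nM) added after 5 min compound pre-incubation at room temperature to dye-loaded HTR2A-CHO cells. Fluorescence followed for 3 min, sampled every second.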

[19] = target: Muscarinic acetylcholine receptor M1 (Homo sapiens) (UniProt P11229); test: Cholinergic receptor muscarinic 1 (CHRM1) small molecule antagonists, cell-based qHTS assay (AID 1963588); also: nearly all actives have a fitted effect of over 40% in size
In short: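 CHRM1-CHO calcium-flux assay, antagonist mode. Cells were seeded 18 h, dye-loaded 1 h at 37 C and given compound for 5 min at RT, then acetylcholine was added at 50nM. FDSS fluorescence was read 3 min; 15 concentrations, three runs.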

[20] = cAMP Responsive Elements (CRE) small molecule agonists, cell-based qHTS assay (AID 1963590)
In short: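 CRE-bla HEK 293T cells, 2,000/well in DMEM with 10% dialyzed FBS and 25 mM HEPES, pre-incubated 18 h at 37 C, then exposed to compound 3 h at 37 C. Beta-lactamase reporter read with LiveBLAzer B/G FRET substrate after 2 h at room temperature.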
% is scaled to controls: 0 for no effect and ±100 for the full control effect.

Sequence of Muscarinic acetylcholine receptor M1 (Homo sapiens) (P11229 whole entry, looked up): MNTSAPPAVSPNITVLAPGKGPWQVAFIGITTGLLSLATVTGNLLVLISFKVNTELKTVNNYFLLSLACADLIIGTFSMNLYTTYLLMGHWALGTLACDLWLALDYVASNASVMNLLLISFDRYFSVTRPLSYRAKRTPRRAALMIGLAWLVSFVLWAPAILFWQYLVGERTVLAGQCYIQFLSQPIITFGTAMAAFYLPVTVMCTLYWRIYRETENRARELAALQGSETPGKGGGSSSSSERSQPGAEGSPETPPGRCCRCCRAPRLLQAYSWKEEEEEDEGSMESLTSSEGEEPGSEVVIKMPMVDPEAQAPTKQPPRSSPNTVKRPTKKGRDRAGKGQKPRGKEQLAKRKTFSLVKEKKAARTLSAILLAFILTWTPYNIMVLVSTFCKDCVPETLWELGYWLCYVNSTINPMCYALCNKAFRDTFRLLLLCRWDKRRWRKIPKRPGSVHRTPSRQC
Sequence of KiSS-1 receptor (Homo sapiens) (Q969F8 whole entry, looked up): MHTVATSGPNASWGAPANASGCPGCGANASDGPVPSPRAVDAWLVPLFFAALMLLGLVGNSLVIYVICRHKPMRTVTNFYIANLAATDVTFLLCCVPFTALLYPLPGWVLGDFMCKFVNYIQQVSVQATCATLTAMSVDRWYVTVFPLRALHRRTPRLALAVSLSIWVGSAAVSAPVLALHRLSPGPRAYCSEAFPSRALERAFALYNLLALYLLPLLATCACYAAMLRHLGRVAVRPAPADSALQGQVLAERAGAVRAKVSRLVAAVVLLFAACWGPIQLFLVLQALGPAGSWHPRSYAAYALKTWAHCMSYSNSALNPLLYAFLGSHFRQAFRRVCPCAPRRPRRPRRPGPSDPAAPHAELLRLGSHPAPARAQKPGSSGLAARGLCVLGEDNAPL
Sequence of Beta-2 adrenergic receptor (Homo sapiens) (P07550 whole entry, looked up): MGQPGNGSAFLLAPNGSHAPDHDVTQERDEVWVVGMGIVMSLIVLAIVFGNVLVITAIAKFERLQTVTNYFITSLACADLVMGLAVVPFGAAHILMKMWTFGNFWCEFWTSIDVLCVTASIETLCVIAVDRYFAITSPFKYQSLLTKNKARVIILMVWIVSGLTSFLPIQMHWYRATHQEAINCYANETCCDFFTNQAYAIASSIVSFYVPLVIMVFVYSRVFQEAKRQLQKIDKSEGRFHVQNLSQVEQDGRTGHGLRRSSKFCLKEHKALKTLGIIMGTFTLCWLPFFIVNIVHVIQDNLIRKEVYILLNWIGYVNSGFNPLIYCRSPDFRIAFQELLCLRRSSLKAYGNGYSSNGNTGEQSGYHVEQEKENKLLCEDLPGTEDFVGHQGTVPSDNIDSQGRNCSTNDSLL
Sequence of Gonadotropin-releasing hormone receptor (Homo sapiens) (P30968 whole entry, looked up): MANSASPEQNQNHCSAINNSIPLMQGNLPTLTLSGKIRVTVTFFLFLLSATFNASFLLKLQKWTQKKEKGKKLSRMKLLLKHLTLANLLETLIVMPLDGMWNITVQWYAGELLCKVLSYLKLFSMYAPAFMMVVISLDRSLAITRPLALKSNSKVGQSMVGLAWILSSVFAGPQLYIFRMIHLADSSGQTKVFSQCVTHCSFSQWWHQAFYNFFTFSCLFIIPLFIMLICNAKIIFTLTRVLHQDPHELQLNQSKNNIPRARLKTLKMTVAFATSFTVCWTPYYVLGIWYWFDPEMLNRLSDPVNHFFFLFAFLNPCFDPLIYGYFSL
Sequence of 5-hydroxytryptamine receptor 2A (Homo sapiens) (P28223 whole entry, looked up): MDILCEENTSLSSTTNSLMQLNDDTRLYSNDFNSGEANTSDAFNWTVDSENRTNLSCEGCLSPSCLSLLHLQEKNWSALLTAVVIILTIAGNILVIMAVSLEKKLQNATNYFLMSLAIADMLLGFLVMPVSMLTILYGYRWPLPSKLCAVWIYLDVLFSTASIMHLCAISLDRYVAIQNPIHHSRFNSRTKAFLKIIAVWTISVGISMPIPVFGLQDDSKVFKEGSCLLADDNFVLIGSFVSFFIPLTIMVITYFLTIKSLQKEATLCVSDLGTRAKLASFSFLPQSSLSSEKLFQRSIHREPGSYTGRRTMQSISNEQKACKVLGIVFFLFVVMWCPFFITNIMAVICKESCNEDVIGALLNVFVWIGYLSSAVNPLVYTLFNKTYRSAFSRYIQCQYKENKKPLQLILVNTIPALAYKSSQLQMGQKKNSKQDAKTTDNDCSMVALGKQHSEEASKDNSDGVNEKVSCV
Sequence of D(2) dopamine receptor (Homo sapiens) (P14416 whole entry, looked up): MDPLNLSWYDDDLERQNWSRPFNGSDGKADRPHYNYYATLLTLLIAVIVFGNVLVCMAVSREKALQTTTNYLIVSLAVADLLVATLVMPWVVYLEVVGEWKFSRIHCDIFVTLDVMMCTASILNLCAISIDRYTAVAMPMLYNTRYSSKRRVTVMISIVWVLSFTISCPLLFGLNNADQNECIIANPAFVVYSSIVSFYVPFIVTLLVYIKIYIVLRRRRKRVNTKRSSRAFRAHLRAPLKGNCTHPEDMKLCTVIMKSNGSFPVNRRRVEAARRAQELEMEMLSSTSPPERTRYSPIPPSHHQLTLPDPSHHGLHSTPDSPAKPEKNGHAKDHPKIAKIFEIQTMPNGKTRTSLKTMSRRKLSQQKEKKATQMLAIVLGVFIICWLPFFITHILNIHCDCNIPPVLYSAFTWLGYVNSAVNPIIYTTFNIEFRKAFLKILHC

CCCN(CCC)C(=O)C(CCC(=O)OCCCN1CCN(CCOC(=O)Cc2c(C)n(C(=O)c3ccc(Cl)cc3)c3ccc(OC)cc23)CC1)NC(=O)c1ccccc1 (stereo not given)
inactive: Potency [1] | Potency [2] | Potency [3] | outcome [4] | outcome [5] | Potency [6] | Potency [7] | Potency [8] | Potency [9] | Potency [10] | Potency [11] | Potency [12] | Potency [13] | Potency [14]

CCN(CC)CCNC(=O)c1cc(S(C)(=O)=O)ccc1OC
inactive: Potency [1] | Potency [2] | Potency [3] | outcome [4] | outcome [5] | Potency [6] | Potency [7] | Potency [8] | Potency [9] | Potency [10] | Potency [15] | Potency [13] | Potency [16] | Potency [14]
active: Potency [17] 15 µM

Oc1ccc2c(c1)OCO2
inactive: Potency [1] | Potency [2] | Potency [3] | outcome [4] | outcome [5] | Potency [6] | Potency [7] | Potency [8] | Potency [9] | Potency [18] | Potency [11] | Potency [19] | Potency [12] | Potency [20] | Potency [15] | Potency [13] | Potency [14] | Potency [17]

O=C1c2ccccc2C(=O)c2cc(Cl)ccc21
inactive: activity change, negative = cytotoxicity [1] -4.18% [at 8.39 µM] | activity, positive = activation [2] 3.42% [at 8.39 µM] | activity change [3] -1.12% [at 5.22 µM, active compounds read high] | activation [4] -0.408% [at 6.97 µM] | activation [5] -1.07% [at 5.23 µM] | activation [6] -0.0412% [at 5.99 µM] | activation [7] 1.77% [at 5.99 µM] | activity change, negative = cytotoxicity [8] 3.98% [at 5.99 µM] | activity change, negative = cytotoxicity [9] 0.229% [at 5.99 µM] | activity, negative = inhibition [18] 0.237% [at 5.62 µM] | activation [11] -2.59% [at 7.02 µM] | activity, negative = inhibition [19] -8.9% [at 5.58 µM] | activation [12] -0.206% [at 6.97 µM] | activation [20] -1.41% [at 8.39 µM] | activity change, negative = inhibition [15] -1.91% [at 8.39 µM] | activity change, negative = inhibition [13] -7.09% [at 8.39 µM] | activation [14] 1.23% [at 8.39 µM] | activity change, negative = inhibition [17] -1.19% [at 8.38 µM]
